A number with no mark means an inactive call. The source made the active and inactive calls. The call rests on the fitted dose curve; in most records, active means well fitted curve in the direction sought with a large enough effect in the repeat runs; inconclusive means weak or mixed curves; inactive means flat fitted curve, though single readings scatter.

This note sets out measurements from PubChem BioAssay (Tox21).
On the % scale 0 is the no-effect control and ±100 the full control effect.

The assay in a line: qHTS assay to test for compound auto fluorescence at 590 nm (red) in HEK293 cells (AID 720679). To be noted: red autofluorescence 540/590 nm; series mostly up to 91.3 µM; fluorescence, % of fluorescent control: at the top concentration. Put shortly:
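Each well held 2,000 HEK293 cells in medium containing 10% dialyzed FBS. Following 4-5 hr attachment at 37C, 23 nL test compound or DMSO was added; plates sat overnight, and red fluorescence (540/590nm) was recorded.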
As to `CC(=O)C(C)=O`, the “fluorescence, % of fluorescent control” value is -0.491%. On the same count and under the same terms, the result for `O=C1[C@@H]2[C@H]3CC[C@H](C3)[C@@H]2C(=O)N1CCCCN1CCN(c2ncccn2)CC1` reads 0.152% [at 46 µM]; that for `CNS(=O)(=O)c1cc(C(=O)N2CCC(CCN3C4CCC3CC(n3c(C)nc5ccccc53)C4)(c3cccc(F)c3)CC2)c(Cl)cc1F` (configuration not stated), -0.105%. As to `O=C(O)CCS`, the “fluorescence, % of fluorescent control” value is -0.116% [at 95.7 µM].

Turning to `COc1ccc(CCN(C)CCCN2CCc3cc(OC)c(OC)cc3CC2=O)cc1OC`, the “fluorescence, % of fluorescent control” value is 0.0636% [at 46 µM]. `CCCCCC`: the “fluorescence, % of fluorescent control” value was -0.0054%.

Consider `O=C(O)CCC(=O)c1ccc(-c2ccccc2)cc1`, for which the fluorescence, % of fluorescent control was -0.0888% [at 18.6 µM]. For `CC1CCCO1` (configuration not stated), the “fluorescence, % of fluorescent control” value is 0.628%. Regarding `CSCC[C@H](NC(=O)[C@H](Cc1c[nH]c2ccccc12)NC(=O)CCNC(=O)OC(C)(C)C)C(=O)N[C@@H](CC(=O)O)C(=O)N[C@@H](Cc1ccccc1)C(N)=O`, the “fluorescence, % of fluorescent control” value is -0.222% [at 46 µM]. `COc1ccc(-c2cc(=S)ss2)cc1`: the “fluorescence, % of fluorescent control” value was -0.184% [at 46 µM]. In the case of `COc1ccc(-n2nc(C(F)F)cc2-c2ccc(S(C)=O)cc2)cc1` (configuration not stated), the “fluorescence, % of fluorescent control” value is -0.592%. Take `O=C(Oc1ccccc1)c1ccc2ccccc2c1O`: the “fluorescence, % of fluorescent control” value is 0.0909%. For `SCCc1cnccn1`, the “fluorescence, % of fluorescent control” value was 0.0873%.

As for `CCC(C)(C)C(=O)O`, the “fluorescence, % of fluorescent control” value was 0.227%. As to `Cc1cc(CCC(=O)OCCOCCOCCOC(=O)CCc2cc(C)c(O)c(C(C)(C)C)c2)cc(C(C)(C)C)c1O`, the “fluorescence, % of fluorescent control” value is -0.432%. The same measure, in the same setting: the result for `CCCCCCCC/C=C\CCCCCCCC(=O)OCCO` reads 0.0502% [at 95.7 µM]; that for `COc1ccc(N)c([N+](=O)[O-])c1`, -0.0072%. Take `COc1ccc2nc(S(=O)Cc3ncc(C)c(OC)c3C)[nH]c2c1` (configuration not stated): the result was inactive. Take `O=C(O)c1ccc(O)cc1O`: the “fluorescence, % of fluorescent control” value is 0.169%.

With `c1ccc(CNc2ncnc3c2ncn3C2CCCCO2)cc1` (configuration not stated), the “fluorescence, % of fluorescent control” value was 0.14%. For the molecule `C[C@@H]1[C@H](O)[C@@H](C)/C=C/C=C\C=C\C=C\C=C\C=C\C=C\[C@H](O[C@@H]2O[C@H](C)[C@@H](O)[C@H](N)[C@@H]2O)C[C@@H]2O[C@](O)(C[C@@H](O)C[C@@H](O)[C@H](O)CC[C@@H](O)C[C@@H](O)CC(=O)O[C@H]1C)C[C@H](O)[C@H]2C(=O)O` (stereo in doubt), the outcome was inactive.

With `O=C(O)CCC(=O)OC[C@@H](NC(=O)C(Cl)Cl)[C@H](O)c1ccc([N+](=O)[O-])cc1`, the “fluorescence, % of fluorescent control” value is 0.12% [at 46 µM]. In the case of `CC(=O)OCCC(C)CC(C)(C)C` (configuration not stated), the “fluorescence, % of fluorescent control” value is 0.0411%. Same read-out and setting: the result for `O=C1NC(=O)c2cccc3cccc1c23` reads 0.248%. As to `CCN(CC)c1ccc(C(=C2C=CC(=[N+](CC)CC)C=C2)c2ccc(S(=O)(=O)O)cc2S(=O)(=O)[O-])cc1`, the “fluorescence, % of fluorescent control” value is -0.103%. As to `CCCCC[C@H](O)/C=C/[C@H]1[C@H](O)CC(=O)[C@@H]1C/C=C\CCCC(=O)O`, the “fluorescence, % of fluorescent control” value was -0.0823% [at 46 µM].

With `CC[C@@H](CO)NCCN[C@@H](CC)CO`, the fluorescence, % of fluorescent control is -0.143% [at 18.6 µM]. In the case of `O=[N+]([O-])C1(Br)COCOC1`, the “fluorescence, % of fluorescent control” value is -0.0794%.

Take `CCCCOC(=O)CCCCC(=O)OCCCC`: the “fluorescence, % of fluorescent control” value is -0.139%. In the case of `N[C@@H](Cc1cc(I)c(O)c(I)c1)C(=O)O`, the “fluorescence, % of fluorescent control” value was 0.0436% [at 46 µM]. With `O=C(O)c1cccc(C[C@@H]2COc3ccc(OCc4nc5cc(F)ccc5s4)cc3[C@@H]2O)c1`, the “fluorescence, % of fluorescent control” value was 0.296%.

`CN(C)CC/C=C1\c2ccccc2Sc2ccc(Cl)cc21`: the “fluorescence, % of fluorescent control” value is -0.647% [at 46 µM]. On to `CCOC(=O)C(C)O` (configuration not stated), for which the “fluorescence, % of fluorescent control” value was -0.0603% [at 95.7 µM]. Turning to `Cc1c(C2(c3cc(Br)c(O)c(Br)c3C)OS(=O)(=O)c3ccccc32)cc(Br)c(O)c1Br`, the “fluorescence, % of fluorescent control” value was -0.248%. `CCC(CO)(CO)CO`: the “fluorescence, % of fluorescent control” value was 0.0206% [at 95.7 µM]. Turning to `CCOC(=O)c1ccc(NC(=O)CN2CCCCC2)cc1`, the “fluorescence, % of fluorescent control” value is -0.146% [at 46 µM].

With `CCN(Cc1cccc(S(=O)(=O)O)c1)c1ccc(C(=C2C=CC(=[N+](CC)Cc3cccc(S(=O)(=O)O)c3)C=C2)c2ccccc2S(=O)(=O)[O-])cc1`, the “fluorescence, % of fluorescent control” value is 0.171%.
